# System: Plasmodium falciparum NF54-HGL (transmission to Anopheles stephensi)
# Experiment: percentage of barcode signal found in uninfected mosquitoes (transmission-blocking activity); higher = stronger blocking of transmission to mosquito, active = 80 or more
# Conditions: 10 µM; gametocyte preincubation time 24 h; readout time post-feed 8 days
# Method: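 The mixture was fed to Anopheles stephensi in 96-well plates as blood meals tagged with DNA-barcoded Asaia bacteria. Eight days later, mosquitoes were classed infected or uninfected by luminescence (mean + 5 SD of unfed controls). Barcodes were quantified by Luminex MagPlex-TAG in the pooled uninfected and infected Asaia cultures, background-corrected, and the score is % of barcode signal in uninfected mosquitoes = 100*Iu/(Iu+Ii).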
row,Structure (SMILES),percentage of barcode signal found in uninfected mosquitoes
1,CCOC(=O)c1cc(-c2csc(Nc3c(C)cc(C)cc3C)n2)on1,11.5% (inactive)
2,Nc1ncc(-c2ccc(C(F)(F)F)nc2)cc1-c1ccc(C(F)(F)F)nc1,1.73% (inactive)
3,Cc1cc(C)cc(COc2ccc3c(C)c(CCC(=O)O)c(=O)oc3c2C)c1,1.73% (inactive)
4,Clc1ccc(CCNc2cc(-c3ccccc3)nc3ncnn23)cc1,-1.04% (inactive)
5,O=C(NC1CC1)c1ccc(N2CCOc3ccc(Cl)cc32)s1,49.7% (inactive)

# Same assay, conditions: 20 µM; gametocyte preincubation time 24 h; readout time post-feed 8 days
row,Structure (SMILES),percentage of barcode signal found in uninfected mosquitoes
1,Cc1ccc(S(=O)(=O)n2cc(-c3ccnc(N)c3)c3cc(Br)cnc32)cc1,1.79% (inactive)
2,Cc1ccc(S(=O)(=O)Nc2ccc(CN3CCN(C(=O)c4cccc(C#N)c4)CC3)cc2)cc1,0.0235% (inactive)
3,COc1cc(-c2cc(-c3ccc(S(C)(=O)=O)cc3)cnc2N)ccc1O,48.6% (inactive)
4,CCCCS(=O)(=O)Nc1ccc2cnn(C)c2c1,4.19% (inactive)
5,COc1ccc(Cn2cnc3c(-c4ccco4)nc(Cl)nc32)cc1,21.6% (inactive)
6,COc1cccc(-c2nc3c(N4CCCC4)cccc3n2CC2CCCN2)n1 (configuration not stated),68% (inactive)
7,O=C([C@@H](c1ccc(Cl)cc1)c1cccnc1)N1CCN(c2ccc(C(F)(F)F)cc2)CC1,-0.981% (inactive)
8,O=C(Nc1cccc(Cl)c1)c1cnc(N2CCN(c3ccncc3)CC2)c(Cl)c1,56% (inactive)
9,O=C(NCCc1ccn(-c2ccccc2)n1)C1CCCCC1,3.62% (inactive)
10,N=C(N)Nc1ccc(-c2ccc(-c3ccc(NC(=N)N)cc3Cl)o2)c(Cl)c1,39.3% (inactive)
11,CC(=O)Nc1ccc(-c2noc(CC3CCCN(Cc4cccc(F)c4C)C3)n2)cc1 (configuration not stated),0.0253% (inactive)
12,CCn1ncc2c(NC3CCOCC3)c(CNC(=O)c3ccnn3C)c(C)nc21,91.2% (active)
13,COc1cccc(-n2nnnc2S(C)(=O)=O)c1,70.1% (inactive)
14,COc1ccc(CCN2CCC(NCc3cccc(N(C)C)c3)CC2)cc1,94.9% (active)
15,Cc1cc(OCC(=O)Nc2ccc(C(C)C)cc2)n(C)c(=O)c1C#N,35% (inactive)
16,CCC(NC(=O)c1ccccc1NC(=O)c1ccc(C)cc1)C(=O)OC (configuration not stated),95.2% (active)
17,COc1cccc(CC(=O)N2CCC(n3c(C)nc4ccc(F)cc43)CC2)c1,31.2% (inactive)

# Reference: the supplement of paper PMC8726507
